# Measurements reported in PubChem BioAssay (Tox21).
# Where “and” joins values, the source holds several entries; their conditions need not be identical. Equal entries are not always repeated. Inconclusive results are not listed. A call without a number means that no potency is given here. The source holds several records for some structures; these can differ, active in one and inactive in another. Calls of active or inactive are those of the source. Unless noted, calls come from the whole dose curve; as a rule, active = well fitted cell-killing curve with a large enough effect in the repeat runs (not every such curve was filed as active); inconclusive = weak or mixed curves, or effect the other way; inactive = no such curve, though single readings can be large or run the other way.
# Biological target: Bile acid receptor (Homo sapiens) (UniProt Q96RI1)
# Assay: qHTS assay to identify small molecule agonists of the farnesoid-X-receptor (FXR) signaling pathway (AID 743220; active = well fitted activation curve with a large enough effect in the signal ratio in the repeat runs, not every such curve was filed as active; the % refers to the signal ratio)
# Conditions: HEK293T FXR-UAS-bla, beta-lactamase FRET ratio, 16 h; series mostly up to 62.6 µM; activation: at the top concentration
# Method in brief: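 Beta-lactamase reporter under UAS control in GeneBLAzer FXR HEK 293T cells (5000/well) measured with LiveBLAzer FRET substrate after 2 h at room temperature. Compound exposure lasted 16 h at 37C.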
# Bile acid receptor (Homo sapiens), sequence (Q96RI1 whole entry, looked up): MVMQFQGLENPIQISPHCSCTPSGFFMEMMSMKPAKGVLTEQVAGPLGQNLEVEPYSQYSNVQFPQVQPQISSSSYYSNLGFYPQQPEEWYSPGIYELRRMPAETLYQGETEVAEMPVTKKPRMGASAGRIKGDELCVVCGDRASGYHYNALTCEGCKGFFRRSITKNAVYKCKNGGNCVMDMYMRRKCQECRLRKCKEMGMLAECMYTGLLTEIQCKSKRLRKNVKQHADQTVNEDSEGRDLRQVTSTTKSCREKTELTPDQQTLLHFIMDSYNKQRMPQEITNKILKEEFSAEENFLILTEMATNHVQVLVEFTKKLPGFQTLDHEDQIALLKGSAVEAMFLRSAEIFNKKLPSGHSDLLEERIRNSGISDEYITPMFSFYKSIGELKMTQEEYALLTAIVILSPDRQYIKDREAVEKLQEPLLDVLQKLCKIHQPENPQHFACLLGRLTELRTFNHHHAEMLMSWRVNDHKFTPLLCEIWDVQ
Compound,activation,outcome
O=C(Nc1ncc([N+](=O)[O-])s1)c1cccs1,-1.14% (inactive),–
NC(=O)n1c(O)c(C(=O)c2cccs2)c2cc(Cl)ccc21,-1.81% (inactive),–
C=C1CC[C@H](O)C/C1=C\C=C1/CCC[C@]2(C)[C@@H]([C@H](C)CCCC(C)C)CC[C@@H]12,-3.13% (inactive),–
Nc1ccc2c(c1)CN1C(=O)c3ccccc3C1=N2,-0.372% [at 29.1 µM] (inactive),–
CCc1nc(N)nc(N)c1-c1ccc(Cl)cc1,–,inactive

# Tested on: not listed separately
# Assay: qHTS assay to identify small molecule antagonists of the farnesoid-X-receptor (FXR) signaling pathway - cell viability counter screen (AID 743221); note: nearly all actives have a fitted effect of over 50% in size; note: potency is the fitted concentration of half-maximal effect
# Conditions: FXR-bla HEK293T viability, CellTiter-Glo luminescence, 16 h; series mostly up to 62.6 µM; activity change, negative = cytotoxicity: at the top concentration
# Method in brief: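 Cytotoxicity is taken from ATP luminescence (CellTiter-Glo, 30 min, room temperature) in FXR-bla HEK 293T cells previously incubated 16 h at 37 C with compound and chenodeoxycholic acid at 50 uM final.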
Compound,Potency,"activity change, negative = cytotoxicity"
COc1ccc2c(c1)c(CC(=O)O)c(C)n2C(=O)c1ccc(Cl)cc1,inactive,–
CC(O)(P(=O)(O)O)P(=O)(O)O,inactive,–
Cn1c(=O)c2c(ncn2C)n(C)c1=O,inactive,–
Nc1ccc(S(N)(=O)=O)cc1,inactive,–
CN(C)CCOC(c1ccccc1)c1ccccc1,inactive,–
O=C(O)c1ccccc1,inactive,–
C/C=C/C=C/C(=O)O,inactive,–
C[C@](N)(Cc1ccc(O)c(O)c1)C(=O)O,inactive,–
F[B-](F)(F)F,inactive,–
O=C1O[C@H]([C@@H](O)CO)C(O)=C1O,inactive,–
O=C(O)CC(O)C(=O)O (stereo unspecified),inactive,–
CC(=O)CC(c1ccccc1)c1c(O)c2ccccc2oc1=O (stereo unspecified),inactive,–
CC/C(=C(\c1ccccc1)c1ccc(OCCN(C)C)cc1)c1ccccc1,inactive and 49.4 µM (active) and 54.9 µM (active),–
NC(=O)n1c(O)c(C(=O)c2cccs2)c2cc(Cl)ccc21,–,5.06% (inactive)
C1=CC2C3C=CC(C3)C2C1 (stereo unspecified),–,11.5% [at 81.1 µM] (inactive)
C=C1CC[C@H](O)C/C1=C\C=C1/CCC[C@]2(C)[C@@H]([C@H](C)CCCC(C)C)CC[C@@H]12,48.5 µM (active),–
